We go through 14 sequences from PMC11006913.

Holding throughout (experiment): PBM; 200 nM protein, PBS
Details in all cases: dsDNA, one strand shown

The target in assay [1] is T1, NKX2-4 (Homo sapiens, UniProt Q9H2Z4 175-261, P217L).
T1 sequence: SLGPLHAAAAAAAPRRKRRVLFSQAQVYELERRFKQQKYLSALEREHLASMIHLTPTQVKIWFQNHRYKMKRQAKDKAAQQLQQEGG

In assay [2] the target is T2, NKX2-4 (Homo sapiens, UniProt Q9H2Z4 175-261, T231S).
T2 sequence: T1 sequence with L43P, T57S

In assay [3] the target is T3, NKX2-4 (Homo sapiens, UniProt Q9H2Z4 175-261).
T3 sequence: T1 sequence with L43P

Assay [4] deals with HOXA2 (Homo sapiens, UniProt O43364 129-215, R185T).
Assay [5] deals with HOXA2 (Homo sapiens, UniProt O43364 129-215, R185K).
Assay [6] has as its target T4, NKX2-4 (Homo sapiens, UniProt Q9H2Z4 175-261, R246Q).
T4 sequence: T1 sequence with L43P, R72Q

In assay [7] the target is VAX1 (Homo sapiens, UniProt Q5SQQ9 86-172).
In assay [8] the target is VAX1 (Homo sapiens, UniProt Q5SQQ9 86-172, T142I).
The target of assay [9] is HOXA2 (Homo sapiens, UniProt O43364 129-215, Y150S).
Assay [10] addresses HOXA2 (Homo sapiens, UniProt O43364 129-215).
Assay [11] has as its target VAX1 (Homo sapiens, UniProt Q5SQQ9 86-172, K157R).
The target in assay [12] is PRRX1 (Homo sapiens, UniProt P54821 80-166, F113S).
Assay [13] has as its target PRRX1 (Homo sapiens, UniProt P54821 80-166).
The target in assay [14] is HOXD13 (Homo sapiens, UniProt P35453 263-343, T313R).
Assay [15] deals with HOXD13 (Homo sapiens, UniProt P35453 263-343).
Assay [16] concerns the target HOXD13 (Homo sapiens, UniProt P35453 263-343, T313A).
In assay [17] the target is T5, NKX2-6 (Homo sapiens, UniProt A6NCS4 118-204, R150C).
T5 sequence: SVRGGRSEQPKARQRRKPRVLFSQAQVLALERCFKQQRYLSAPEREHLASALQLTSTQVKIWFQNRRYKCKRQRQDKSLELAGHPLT

Assay [18] has as its target HOXC10 (Homo sapiens, UniProt Q9NYD6 254-340).
For assay [19], the target named is HOXC10 (Homo sapiens, UniProt Q9NYD6 254-340, K271E).
Assay [20] addresses HOXB6 (Homo sapiens, UniProt P17509 132-218, K202E).
For assay [21], the target named is HOXB6 (Homo sapiens, UniProt P17509 132-218).

Numbering of substitutions follows the chain as printed.

Sequence of HOXB6 (Homo sapiens, UniProt P17509 132-218, K202E) (P17509 132-218 K202E): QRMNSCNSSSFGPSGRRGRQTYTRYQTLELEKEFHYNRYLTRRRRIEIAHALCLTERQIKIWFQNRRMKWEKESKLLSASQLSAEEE
Sequence of HOXB6 (Homo sapiens, UniProt P17509 132-218) (P17509 132-218): as the sequence (P17509 132-218 K202E) above, with E71K counted along it
Sequence of HOXC10 (Homo sapiens, UniProt Q9NYD6 254-340) (Q9NYD6 254-340): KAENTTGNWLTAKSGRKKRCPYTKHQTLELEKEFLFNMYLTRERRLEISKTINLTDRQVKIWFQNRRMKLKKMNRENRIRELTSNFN
Sequence of HOXA2 (Homo sapiens, UniProt O43364 129-215) (O43364 129-215): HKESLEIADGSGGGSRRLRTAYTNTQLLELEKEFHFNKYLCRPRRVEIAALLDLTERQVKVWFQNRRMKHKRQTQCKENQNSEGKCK
Sequence of VAX1 (Homo sapiens, UniProt Q5SQQ9 86-172, T142I) (Q5SQQ9 86-172 T142I): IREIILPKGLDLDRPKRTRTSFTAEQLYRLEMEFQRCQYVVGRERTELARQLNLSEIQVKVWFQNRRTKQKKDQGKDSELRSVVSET
Sequence of HOXC10 (Homo sapiens, UniProt Q9NYD6 254-340, K271E) (Q9NYD6 254-340 K271E): as the sequence (Q9NYD6 254-340) above, with K18E counted along it
Sequence of HOXD13 (Homo sapiens, UniProt P35453 263-343, T313A) (P35453 263-343 T313A): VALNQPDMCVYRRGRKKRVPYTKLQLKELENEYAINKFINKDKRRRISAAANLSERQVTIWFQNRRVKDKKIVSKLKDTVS
Sequence of HOXD13 (Homo sapiens, UniProt P35453 263-343) (P35453 263-343): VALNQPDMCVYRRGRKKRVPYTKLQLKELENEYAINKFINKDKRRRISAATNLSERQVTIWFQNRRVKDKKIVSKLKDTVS
Sequence of HOXA2 (Homo sapiens, UniProt O43364 129-215, R185T) (O43364 129-215 R185T): as the sequence (O43364 129-215) above, with R57T counted along it
Sequence of HOXA2 (Homo sapiens, UniProt O43364 129-215, Y150S) (O43364 129-215 Y150S): as the sequence (O43364 129-215) above, with Y22S counted along it
Sequence of PRRX1 (Homo sapiens, UniProt P54821 80-166, F113S) (P54821 80-166 F113S): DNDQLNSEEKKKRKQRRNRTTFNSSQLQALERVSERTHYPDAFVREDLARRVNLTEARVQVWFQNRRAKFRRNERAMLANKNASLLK
Sequence of HOXA2 (Homo sapiens, UniProt O43364 129-215, R185K) (O43364 129-215 R185K): as the sequence (O43364 129-215) above, with R57K counted along it
Sequence of HOXD13 (Homo sapiens, UniProt P35453 263-343, T313R) (P35453 263-343 T313R): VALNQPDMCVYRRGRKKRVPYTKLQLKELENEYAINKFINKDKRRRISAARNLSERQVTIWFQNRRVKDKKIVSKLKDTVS
Sequence of VAX1 (Homo sapiens, UniProt Q5SQQ9 86-172, K157R) (Q5SQQ9 86-172 K157R): as the sequence (Q5SQQ9 86-172 T142I) above, with I57T, K72R counted along it
Sequence of PRRX1 (Homo sapiens, UniProt P54821 80-166) (P54821 80-166): as the sequence (P54821 80-166 F113S) above, with S34F counted along it
Sequence of VAX1 (Homo sapiens, UniProt Q5SQQ9 86-172) (Q5SQQ9 86-172): as the sequence (Q5SQQ9 86-172 T142I) above, with I57T counted along it

With GCCACGCC, the binding signal in assay [1] is 9.91 upbm affinity estimate (log intensity, higher = more binding, comparable within an allelic series); in assay [2] it was 9.93 upbm affinity estimate (log intensity, higher = more binding, comparable within an allelic series); in [3], 9.88 upbm affinity estimate (log intensity, higher = more binding, comparable within an allelic series); in [4] it was 7.26 upbm affinity estimate (log intensity, higher = more binding, comparable within an allelic series); in [5], 10.2 upbm affinity estimate (log intensity, higher = more binding, comparable within an allelic series); in assay [6] it was 9.85 upbm affinity estimate (log intensity, higher = more binding, comparable within an allelic series). In addition, the binding signal in assay [7] was 7.13 upbm affinity estimate (log intensity, higher = more binding, comparable within an allelic series); in assay [8], 7.33 upbm affinity estimate (log intensity, higher = more binding, comparable within an allelic series); in [9], 10.4 upbm affinity estimate (log intensity, higher = more binding, comparable within an allelic series); in assay [10], 7.17 upbm affinity estimate (log intensity, higher = more binding, comparable within an allelic series); in assay [11], 7.18 upbm affinity estimate (log intensity, higher = more binding, comparable within an allelic series).

In the case of CCCGGCCC, the binding signal is 9.77 upbm affinity estimate (log intensity, higher = more binding, comparable within an allelic series) in assay [1]; 9.78 upbm affinity estimate (log intensity, higher = more binding, comparable within an allelic series) in [2]; 9.81 upbm affinity estimate (log intensity, higher = more binding, comparable within an allelic series) in assay [3]; 9.84 upbm affinity estimate (log intensity, higher = more binding, comparable within an allelic series) in assay [6].

With CCCGCCTC, the binding signal was 9.39 upbm affinity estimate (log intensity, higher = more binding, comparable within an allelic series) in [1]; 9.25 upbm affinity estimate (log intensity, higher = more binding, comparable within an allelic series) in assay [2]; 9.33 upbm affinity estimate (log intensity, higher = more binding, comparable within an allelic series) in assay [12]; 9.39 upbm affinity estimate (log intensity, higher = more binding, comparable within an allelic series) in [3]; 9.31 upbm affinity estimate (log intensity, higher = more binding, comparable within an allelic series) in assay [6]; 8.99 upbm affinity estimate (log intensity, higher = more binding, comparable within an allelic series) in assay [13].

Take CGCCGCAG: the binding signal is 9.48 upbm affinity estimate (log intensity, higher = more binding, comparable within an allelic series) in assay [1]; 9.2 upbm affinity estimate (log intensity, higher = more binding, comparable within an allelic series) in assay [2]; 9.51 upbm affinity estimate (log intensity, higher = more binding, comparable within an allelic series) in assay [3]; 9.57 upbm affinity estimate (log intensity, higher = more binding, comparable within an allelic series) in assay [14]; 9.58 upbm affinity estimate (log intensity, higher = more binding, comparable within an allelic series) in [15]; 9.58 upbm affinity estimate (log intensity, higher = more binding, comparable within an allelic series) in assay [6]. In addition, in [16], the binding signal was 9.63 upbm affinity estimate (log intensity, higher = more binding, comparable within an allelic series).

As to ATCGGAGC, the binding signal is 9.93 upbm affinity estimate (log intensity, higher = more binding, comparable within an allelic series) in assay [1]; 9.93 upbm affinity estimate (log intensity, higher = more binding, comparable within an allelic series) in [2]; 9.9 upbm affinity estimate (log intensity, higher = more binding, comparable within an allelic series) in assay [3]; 10 upbm affinity estimate (log intensity, higher = more binding, comparable within an allelic series) in [6].

As for AGAGGGCT, the binding signal in assay [1] was 11.7 upbm affinity estimate (log intensity, higher = more binding, comparable within an allelic series); in [2], 11.9 upbm affinity estimate (log intensity, higher = more binding, comparable within an allelic series); in assay [3], 11.7 upbm affinity estimate (log intensity, higher = more binding, comparable within an allelic series).

For AAAGGCGG, the binding signal was 9.6 upbm affinity estimate (log intensity, higher = more binding, comparable within an allelic series) in [1]; 9.51 upbm affinity estimate (log intensity, higher = more binding, comparable within an allelic series) in [2]; 9.55 upbm affinity estimate (log intensity, higher = more binding, comparable within an allelic series) in assay [3]; 9.54 upbm affinity estimate (log intensity, higher = more binding, comparable within an allelic series) in assay [17]; 9.58 upbm affinity estimate (log intensity, higher = more binding, comparable within an allelic series) in assay [6].

For AGCCTCAG, the binding signal in assay [1] was 9.76 upbm affinity estimate (log intensity, higher = more binding, comparable within an allelic series); in [2], 9.76 upbm affinity estimate (log intensity, higher = more binding, comparable within an allelic series); in assay [18] it was 10.1 upbm affinity estimate (log intensity, higher = more binding, comparable within an allelic series); in assay [3], 9.79 upbm affinity estimate (log intensity, higher = more binding, comparable within an allelic series); in [19], 10.1 upbm affinity estimate (log intensity, higher = more binding, comparable within an allelic series); in [6], 9.76 upbm affinity estimate (log intensity, higher = more binding, comparable within an allelic series).

Take ACCATTGA: the binding signal in [1] was 11.3 upbm affinity estimate (log intensity, higher = more binding, comparable within an allelic series); in assay [2], 11.5 upbm affinity estimate (log intensity, higher = more binding, comparable within an allelic series); in assay [3] it was 11.3 upbm affinity estimate (log intensity, higher = more binding, comparable within an allelic series); in assay [20] it was 9.55 upbm affinity estimate (log intensity, higher = more binding, comparable within an allelic series); in assay [6], 11.5 upbm affinity estimate (log intensity, higher = more binding, comparable within an allelic series); in assay [21], 10.2 upbm affinity estimate (log intensity, higher = more binding, comparable within an allelic series).

GGTCCTCA: the binding signal in assay [1] is 11.5 upbm affinity estimate (log intensity, higher = more binding, comparable within an allelic series); in [2], 11.9 upbm affinity estimate (log intensity, higher = more binding, comparable within an allelic series); in assay [3], 11.5 upbm affinity estimate (log intensity, higher = more binding, comparable within an allelic series).

For the sequence GCACGGGC, the binding signal is 9.59 upbm affinity estimate (log intensity, higher = more binding, comparable within an allelic series) in [1]; 9.54 upbm affinity estimate (log intensity, higher = more binding, comparable within an allelic series) in assay [2]; 9.58 upbm affinity estimate (log intensity, higher = more binding, comparable within an allelic series) in assay [3]; 9.56 upbm affinity estimate (log intensity, higher = more binding, comparable within an allelic series) in assay [6].

Turning to CCAGGCTC, the binding signal in [1] is 9.76 upbm affinity estimate (log intensity, higher = more binding, comparable within an allelic series); in [2], 9.75 upbm affinity estimate (log intensity, higher = more binding, comparable within an allelic series); in assay [3], 9.7 upbm affinity estimate (log intensity, higher = more binding, comparable within an allelic series); in assay [20], 9.08 upbm affinity estimate (log intensity, higher = more binding, comparable within an allelic series); in assay [6], 9.86 upbm affinity estimate (log intensity, higher = more binding, comparable within an allelic series); in assay [21] it was 9.18 upbm affinity estimate (log intensity, higher = more binding, comparable within an allelic series).

ATCACACC: the binding signal in assay [1] is 9.96 upbm affinity estimate (log intensity, higher = more binding, comparable within an allelic series); in [2] it was 9.93 upbm affinity estimate (log intensity, higher = more binding, comparable within an allelic series); in assay [3] it was 9.81 upbm affinity estimate (log intensity, higher = more binding, comparable within an allelic series); in assay [6], 9.96 upbm affinity estimate (log intensity, higher = more binding, comparable within an allelic series).

In the case of CGCACGCG, the binding signal was 9.51 upbm affinity estimate (log intensity, higher = more binding, comparable within an allelic series) in [1]; 9.45 upbm affinity estimate (log intensity, higher = more binding, comparable within an allelic series) in [2]; 9.53 upbm affinity estimate (log intensity, higher = more binding, comparable within an allelic series) in assay [3]; 9.45 upbm affinity estimate (log intensity, higher = more binding, comparable within an allelic series) in assay [6].
